Assay results as given in PubChem BioAssay (NCI).
About 83,000 compounds went through this panel and 20% of them were active in at least one assay; those are over-represented in the sample as a whole.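 Single-dose data. Exposure time 48 hours. Values below 10 considered active.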 Values without a mark were called inactive. Active and inactive are the calls of the source.

The molecules below were run on CAKI-1 renal (assay: NCI-60 one-dose screen, 48 h (100 = growth as untreated, 0 = no growth, -100 = all killed)). Conditions: 10 µM unless noted.
Work on `COc1cc(NC(=O)c2cccc(-c3cc(=O)c4c(OC)c(OC)c(OC)cc4o3)c2)cc(OC)c1OC` yielded a growth of 40.6%. Work on `COc1ccc(NC(=O)c2cccc(-c3cc(=O)c4c(O)c(OC)c(OC)cc4o3)c2)cc1` yielded a growth of 93.6%. Work on `O=C1NN(C(=O)c2ccc(O)cc2)C(c2ccccc2)=N/C1=C\c1cn(-c2ccccc2)nc1-c1ccccc1` yielded a growth of 98.6%. `CO[C@H]1/C=C/O[C@@]2(C)Oc3c(C)c(O)c4c(c3C2=O)C(=O)C(/C=N/N(c2ccccc2)c2ccccc2)=C(NC(=O)/C(C)=C\C=C\[C@H](C)[C@H](O)[C@@H](C)[C@@H](O)[C@@H](C)[C@H](OC(C)=O)[C@@H]1C)C4=O` was tested, and the growth was -4.42% (active). Work on `C[C@@H]1C(=O)N(C[C@H](Cc2ccccc2)N(Cc2ccccc2)Cc2ccccc2)[C@]1(Cc1ccccc1)C(=O)OC(C)(C)C` yielded a growth of 55.2%. In the case of `COc1cc(/C=C/C(=O)c2cccc(-n3cc(-c4ccc(Cl)cc4)[nH]c3=O)c2)cc(OC)c1OC`, the growth is reported as 65.6%. `COc1cc(-c2ccc(N=Nc3c(O)c(C(=O)Nc4ccccc4OC)cc4ccccc34)c(OC)c2)ccc1N=Nc1c(O)c(C(=O)Nc2ccccc2OC)cc2ccccc12` was tested, and the growth was 83.8%. For `CC/C=C/[C@@H]1C=C[C@@H]2CCC[C@H]2[C@@H]1CC[C@H](O)[C@H](C)N`, the growth was -50.6% (active). `COc1ccc(C(=O)/C=C/c2cc3c(c(OC)c2)OCC(=O)N3)cc1` gave a growth of 20.8%. `Nc1nc(N)c(-c2ccc(Cl)cc2)c(/C=C/c2ccc([N+](=O)[O-])cc2)n1` gave a growth of 86.3%.
